{"source": "ChEMBL document CHEMBL3988442", "about": "“University of Dundee, Small-Polar-MMV Screening Library” (2021)", "data": [{"target": "AMP-activated protein kinase, AMPK (Homo sapiens) (UniProt P54646+O43741+P54619+Q9UGJ0+Q9Y478+Q13131+Q9UGI9)", "experiment": "AMP-dependent Kinase enzyme assay. An in vitro enzyme assay that detects ADP turnover that is directly proportional to AMPK activity. This uses naive AMPK that is activated during the assay with MK-8722", "assay_type": "functional", "set-up": "scale not given: direction of the effect not stated beside the values", "conditions": "30 µM", "units": {"Percent Effect": "%"}, "values": [{"compound": "Cc1cc(C)n(CC2CCN(CC(O)Cn3cccn3)CC2)n1", "note": "(stereo not given)", "Percent Effect": -0.567}, {"compound": "Cc1cc(=O)c2cc(F)ccc2n1CC(=O)O", "Percent Effect": 7.06}, {"compound": "Cc1noc(C2CCN(Cn3cc(Br)cn3)CC2)n1", "Percent Effect": 18.3}, {"compound": "CNS(=O)(=O)CC(=O)N(C1CC1)C1Cc2ccccc2C1", "Percent Effect": -3.11}, {"compound": "NC(=O)C1CCN(CCCNC(=O)Nc2nncs2)CC1", "Percent Effect": 1.35}, {"compound": "OCCC1CCN(c2ccnc3ccsc23)C1", "note": "(stereo not given)", "Percent Effect": 1.38}, {"compound": "Cc1ncsc1C(=O)N[C@@H](Cc1ccccc1)C(N)=O", "Percent Effect": 8.09}, {"compound": "O=C(CCn1cnnn1)N1CCCC(CO)(CCc2ccccc2)C1", "note": "(stereo not given)", "Percent Effect": 6.31}, {"compound": "COc1ccc(-n2cccn2)c(CN2CCOCC(CN(C)C)C2)c1", "note": "(stereo not given)", "Percent Effect": 1.67}, {"compound": "Cc1nc2n(n1)CC(NCc1c(Cl)ccc3cccnc13)CC2", "note": "(stereo not given)", "Percent Effect": 11.7}, {"compound": "CN(Cc1cccc(OC(F)(F)F)c1)Cc1cnn(C)c1", "Percent Effect": -4.15}, {"compound": "CCC(C(=O)NC1(C(N)=O)CCCC1)n1cccn1", "note": "(stereo not given)", "Percent Effect": -1.13}, {"compound": "OC(CNCc1nnc2ccccn12)c1ccc2c(c1)OCO2", "note": "(stereo not given)", "Percent Effect": 9.33}, {"compound": "CCC[C@H]1CN(C(=O)c2ccc3[nH]c(CO)nc3c2)C[C@@H]1N", "Percent Effect": 8.21}, {"compound": "CC(C)c1nn(C)c(Cl)c1CNCC(=O)N1CCN(C)CC1", "Percent Effect": -14.6}, {"compound": "CCN(CC)C(CNC(=O)c1cccnc1-n1cncn1)c1ccsc1", "note": "(stereo not given)", "Percent Effect": 5}, {"compound": "O=C(O)[C@H]1C[C@@H](C(=O)NCc2ccncc2)CN(Cc2ccccc2)C1", "Percent Effect": -3}, {"compound": "COc1ccc(C2(C(=O)N3CC(c4cccnc4)C3)CC2(C)C)cc1", "note": "(stereo not given)", "Percent Effect": -5.88}, {"compound": "NC(=O)NC(CC(=O)N1CCc2sccc2C1)c1cccc(Br)c1", "note": "(stereo not given)", "Percent Effect": 13.9}, {"compound": "Cc1noc(C(C)N2CCC(c3nc4ccccc4[nH]3)CC2)n1", "note": "(stereo not given)", "Percent Effect": 1.83}, {"compound": "COc1nccc(N2CC[C@@H](N3CCC(O)CC3)[C@H](O)C2)c1C#N", "Percent Effect": 5.62}, {"compound": "COc1cccc(S(=O)(=O)N2CCOC(C)(C(N)=O)C2)c1", "note": "(stereo not given)", "Percent Effect": 22.4}, {"compound": "CCC(CO)NC(=O)c1cc(COc2ccc(OC)cc2Cl)[nH]n1", "note": "(stereo not given)", "Percent Effect": -8.13}, {"compound": "Cc1nsc(C(=O)NCCc2cccs2)n1", "Percent Effect": 1.77}, {"compound": "N#Cc1cccnc1NCCc1cc(F)cc2c1OCOC2", "Percent Effect": 22.2}, {"compound": "CCC(Nc1ccc(CCN2CCCCC2)cc1)C(N)=O", "note": "(stereo not given)", "Percent Effect": -12.9}, {"compound": "Cc1cc(C(=O)NCCN2CCCCCC2)nn1C(C)(C)C", "Percent Effect": 4.2}, {"compound": "Cn1ccc(N2CCCC(NC(=O)c3ccsc3)C2=O)n1", "note": "(stereo not given)", "Percent Effect": -4.2}, {"compound": "O=C(CCn1ccnc1)N1CC[C@H](Oc2ccc(F)cc2)[C@@H](O)CC1", "Percent Effect": 20.9}, {"compound": "CC(=O)N[C@H]1CCN(C(=O)c2cc(Cn3cnc4ccccc43)[nH]n2)C1", "Percent Effect": -3.06}, {"compound": "CN(C)C(=O)Cn1cnc2c(Br)cccc2c1=O", "Percent Effect": -4.74}, {"compound": "CC(C)c1nccc(CN(C)Cc2cccc(-n3cccn3)c2)n1", "Percent Effect": -3.37}, {"compound": "Cc1cc(N2CCCC(N(C)C)C2)n2nc(C)cc2n1", "note": "(stereo not given)", "Percent Effect": -1.24}, {"compound": "Cc1nc(CNCc2cccc(OC34CCCN(CC3)C4)c2)n[nH]1", "note": "(stereo not given)", "Percent Effect": -7.43}, {"compound": "CN(C)S(=O)(=O)N1CCC(C(O)c2ccc(Cl)cc2)CC1", "note": "(stereo not given)", "Percent Effect": 4.77}, {"compound": "CC1CCN(c2ncc(-c3ccccc3F)c(-c3nccn3C)n2)CC1", "Percent Effect": 15.2}, {"compound": "O=C(Cc1ccc2c(c1)CCC2)NC1CCN(Cc2ccccc2)CC1", "Percent Effect": -0.352}, {"compound": "CCN(CC)c1ncccc1CNCc1cc2ccccc2s1", "Percent Effect": -4.57}, {"compound": "O=C1CCCCCN1Cc1cccc(OC(F)F)c1", "Percent Effect": 3.82}, {"compound": "CC(C)(C)C(=O)N1CCCC1(C(=O)N1CCCC1)c1cnccn1", "note": "(stereo not given)", "Percent Effect": -4.87}]}]}
